PubChem BioAssay (NCI)
This is part of a sample that, as a whole, favours compounds with a hit. Of some 83,000 tested, about 20% had one in any assay.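 96-well plates, one dose, 48 hours. Percent growth reported; active if below 10.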 Values without a mark were called inactive. Activity calls are given as the source filed them.

How the values were obtained:
Experiment in all cases: NCI-60 one-dose screen, 48 h (100 = growth as untreated, 0 = no growth, -100 = all killed)
[1] = system: HCT-15 colon; conditions: 10 µM unless noted
[2] = system: HT29 colon; conditions: 10 µM unless noted
[3] = system: SNB-75 CNS; conditions: 10 µM unless noted
[4] = system: SNB-19 CNS; conditions: 10 µM unless noted
[5] = system: U251 CNS; conditions: 10 µM unless noted
[6] = system: PC-3 prostate; conditions: 10 µM unless noted
[7] = system: SK-MEL-5 melanoma; conditions: 10 µM unless noted
[8] = system: UACC-62 melanoma; conditions: 10 µM unless noted
[9] = system: LOX IMVI melanoma; conditions: 10 µM unless noted
[10] = system: SK-MEL-28 melanoma; conditions: 10 µM unless noted
[11] = system: EKVX NSCLC; conditions: 10 µM unless noted
[12] = system: SN12C renal; conditions: 10 µM unless noted
[13] = system: UO-31 renal; conditions: 10 µM unless noted
[14] = system: TK-10 renal; conditions: 10 µM unless noted
[15] = system: ACHN renal; conditions: 10 µM unless noted
[16] = system: CAKI-1 renal; conditions: 10 µM unless noted
[17] = system: A498 renal; conditions: 10 µM unless noted
[18] = system: CCRF-CEM leukemia; conditions: 10 µM unless noted
[19] = system: MOLT-4 leukemia; conditions: 10 µM unless noted
[20] = system: SK-MEL-2 melanoma; conditions: 10 µM

Compound: CCNC(=O)Nc1nc2ccc(Oc3ccnc(C(=O)NC)c3)cc2s1
- growth [1]: 52.7%
- growth [2]: 29.8%
- growth [3]: 77.1%
- growth [4]: 81%
- growth [5]: 58%
- growth [6]: 76.1%
- growth [7]: 66.8%
- growth [8]: 60%
- growth [9]: 70.7%
- growth [10]: 80.3%
- growth [11]: 85.9%
- growth [12]: 91.9%
- growth [13]: 88.2%
- growth [14]: 86.5%
- growth [15]: 96.4%
- growth [16]: 92.5%
- growth [17]: 69.9%
- growth [18]: 62.8%
- growth [19]: 47.9%

Compound: Cc1cc(C(=O)NOCCO)c(Nc2ccc(I)cc2F)n(C)c1=O
- growth [1]: 67.5%
- growth [2]: 7.17% (active)
- growth [3]: 83.8%
- growth [4]: 57.9%
- growth [5]: 51.8%
- growth [6]: 106%
- growth [7]: 50.4%
- growth [8]: -1.84% (active)
- growth [9]: 26.3%
- growth [10]: 1.47% (active)
- growth [11]: 56.7%
- growth [12]: 68.3%
- growth [13]: 46.3%
- growth [14]: 48%
- growth [15]: 64.3%
- growth [16]: 40.6%
- growth [17]: -14% (active)
- growth [18]: 85%
- growth [19]: 83.7%

Compound: Clc1ccc(/C=C/c2cc(N3CCOCC3)c3cc(Cl)c(Cl)cc3n2)cc1
- growth [1]: 97.4%
- growth [2]: 93.1%
- growth [3]: 69.7%
- growth [4]: 108%
- growth [5]: 81.4%
- growth [6]: 37.2%
- growth [7]: 93.9%
- growth [8]: 98.6%
- growth [9]: 99.6%
- growth [10]: 105%
- growth [20]: 104%
- growth [12]: 20.1%
- growth [13]: 12.5%
- growth [14]: 92.8%
- growth [16]: 78.6%
- growth [17]: 67.7%
- growth [18]: 4.25% (active)
- growth [19]: 1.45% (active)

Compound: CC(=O)Nc1cccc(-n2c(=O)n(C3CC3)c(=O)c3c(Nc4ccc(I)cc4F)n(C)c(=O)c(C)c32)c1
- growth [1]: 45.4%
- growth [2]: 5.59% (active)
- growth [3]: 43%
- growth [4]: 48.3%
- growth [5]: 39.9%
- growth [6]: 63.7%
- growth [7]: 32.7%
- growth [8]: -6.11% (active)
- growth [9]: 14%
- growth [10]: -4.75% (active)
- growth [11]: 46%
- growth [12]: 49.7%
- growth [13]: 12%
- growth [14]: 21.8%
- growth [15]: 42%
- growth [16]: 27.1%
- growth [17]: -34.4% (active)
- growth [18]: 68.5%
- growth [19]: 65.5%

Compound: Clc1nc(Cl)c2ncn(CC#CCn3cnc4c(Cl)nc(Cl)nc43)c2n1
- growth [1]: -65.7% (active)
- growth [2]: -44.2% (active)
- growth [3]: 8.25% (active)
- growth [4]: 12.2%
- growth [5]: -75.8% (active)
- growth [6]: -72.1% (active)
- growth [7]: -66.9% (active)
- growth [8]: -11.6% (active)
- growth [9]: -83.4% (active)
- growth [10]: -26.1% (active)
- growth [20]: 65.3%
- growth [11]: -39.3% (active)
- growth [12]: 3.09% (active)
- growth [14]: -31.5% (active)
- growth [15]: -53.3% (active)
- growth [16]: -96.5% (active)
- growth [18]: -62.2% (active)
- growth [19]: 1.03% (active)

Compound: CNC(=O)c1cc(Oc2cccc3nc(Nc4ccc(Cl)c(F)c4)ccc23)ccn1
- growth [1]: 59.3%
- growth [2]: 82.5%
- growth [3]: -11.7% (active)
- growth [4]: 30.3%
- growth [5]: 53.3%
- growth [6]: 66.1%
- growth [7]: 44.8%
- growth [8]: 52.3%
- growth [9]: 59.6%
- growth [10]: 48.8%
- growth [11]: 71.1%
- growth [12]: 63.2%
- growth [13]: 81.6%
- growth [14]: 54.1%
- growth [15]: 38.5%
- growth [16]: 87.9%
- growth [17]: 83.8%
- growth [18]: 91.3%
- growth [19]: 69.2%

Compound: O=C(CNc1nc(-c2ccc(Cl)cc2)cs1)Nc1ccc(-c2nc3ccccc3s2)cc1
- growth [1]: 110%
- growth [2]: 108%
- growth [3]: 77.8%
- growth [4]: 98.2%
- growth [5]: 91.6%
- growth [6]: 90.7%
- growth [7]: 87.7%
- growth [8]: 91.9%
- growth [9]: 95.6%
- growth [10]: 111%
- growth [11]: 102%
- growth [12]: 101%
- growth [13]: 75%
- growth [14]: 66.5%
- growth [15]: 105%
- growth [16]: 94.2%
- growth [17]: 102%
- growth [18]: 93%
- growth [19]: 92.7%

Compound: O=C(Cc1ccc(/C=C/C(=O)c2ncc[nH]2)cc1)Nc1ccc(Br)cc1
- growth [1]: -5.46% (active)
- growth [2]: -21% (active)
- growth [3]: 40.5%
- growth [4]: 8.45% (active)
- growth [5]: -63.5% (active)
- growth [6]: 17%
- growth [7]: 54.8%
- growth [8]: 31%
- growth [9]: -65% (active)
- growth [10]: 73.4%
- growth [11]: 38.6%
- growth [12]: 9.91% (active)
- growth [13]: -40% (active)
- growth [14]: 75.5%
- growth [15]: 2.05% (active)
- growth [16]: 32.5%
- growth [17]: 73.5%
- growth [18]: 6.63% (active)
- growth [19]: 2.86% (active)

Compound: COc1cc2c(cc1OCCCN1Cc3ccc(OCCCCC(=O)N4CCC(CCN5CCCC5)CC4)cc3C1)N=C(N)C21CCCC1
- growth [1]: 102%
- growth [2]: 9.48% (active)
- growth [3]: 60.3%
- growth [4]: 103%
- growth [5]: 79.2%
- growth [6]: 79.9%
- growth [7]: 55.3%
- growth [8]: 106%
- growth [9]: 64%
- growth [10]: 97.9%
- growth [11]: 96.9%
- growth [12]: 95.3%
- growth [13]: 93.7%
- growth [14]: 99.3%
- growth [15]: 110%
- growth [16]: 93.9%
- growth [17]: 78.8%
- growth [18]: 61.3%
- growth [19]: 44.8%

Compound: CCc1cc2c(cc1N1CCC(N3CCOCC3)CC1)C(C)(C)c1[nH]c3cc(C#N)ccc3c1C2=O
- growth [1]: 7.91% (active)
- growth [2]: -58% (active)
- growth [3]: -90.3% (active)
- growth [4]: 20.2%
- growth [5]: -19.5% (active)
- growth [6]: 4.07% (active)
- growth [7]: 10.2%
- growth [8]: -16.4% (active)
- growth [9]: -16.2% (active)
- growth [10]: -27.2% (active)
- growth [11]: 15.9%
- growth [12]: -14.9% (active)
- growth [13]: -67.2% (active)
- growth [14]: -12.1% (active)
- growth [15]: -27.3% (active)
- growth [16]: -46.7% (active)
- growth [17]: -37.1% (active)
- growth [18]: 22.4%
- growth [19]: 25.4%

Compound: CC/C(=C(/c1ccc(Cl)cc1)c1ccc(OCCN2CCCCC2)cc1)c1ccc(Cl)cc1
- growth [1]: 57.1%
- growth [2]: 23%
- growth [3]: 85.7%
- growth [4]: 85.7%
- growth [5]: 62.3%
- growth [6]: 63.7%
- growth [7]: 86.9%
- growth [8]: 97%
- growth [9]: 82.2%
- growth [10]: 98.5%
- growth [11]: 57.4%
- growth [12]: 76.5%
- growth [13]: 58.8%
- growth [14]: 90.8%
- growth [15]: 91.2%
- growth [16]: 74.4%
- growth [17]: 94%
- growth [18]: 50.6%
- growth [19]: 69.2%

Compound: COc1cc(C2CC(c3ccc(Cl)cc3)=NN2c2ccc(Cl)cc2)cc(OC)c1OC (centres undefined)
- growth [1]: 91.2%
- growth [2]: 94.7%
- growth [3]: 58.7%
- growth [4]: 88.1%
- growth [5]: 85.1%
- growth [6]: 64.1%
- growth [7]: 97.9%
- growth [8]: 77%
- growth [9]: 99.8%
- growth [10]: 96.1%
- growth [20]: 98.8%
- growth [12]: 88.4%
- growth [13]: 77.1%
- growth [14]: 98%
- growth [15]: 86%
- growth [16]: 82.3%
- growth [17]: 88%
- growth [18]: 84.7%
- growth [19]: 67.8%

Compound: COc1ncc(-c2ccc3nccc(-c4ccnnc4)c3c2)cc1NS(=O)(=O)c1ccc(F)cc1F
- growth [1]: -15% (active)
- growth [2]: -10.4% (active)
- growth [3]: -29.8% (active)
- growth [4]: -42.8% (active)
- growth [5]: -62.3% (active)
- growth [6]: -0.788% (active)
- growth [7]: -95.8% (active)
- growth [8]: -67.4% (active)
- growth [9]: -42.8% (active)
- growth [10]: -17.4% (active)
- growth [11]: -7.55% (active)
- growth [12]: 16.4%
- growth [13]: -25.7% (active)
- growth [14]: -44.7% (active)
- growth [15]: 15.3%
- growth [16]: -19.8% (active)
- growth [17]: -48.2% (active)
- growth [18]: 1.61% (active)
- growth [19]: -11.9% (active)

Compound: O=c1sn(-c2cccc3ccccc23)c(=O)n1Cc1ccccc1
- growth [1]: 104%
- growth [2]: 100%
- growth [3]: 105%
- growth [4]: 101%
- growth [5]: 97.1%
- growth [6]: 89.9%
- growth [7]: 104%
- growth [8]: 92.6%
- growth [9]: 99.9%
- growth [10]: 114%
- growth [11]: 108%
- growth [12]: 94.8%
- growth [13]: 86.3%
- growth [14]: 95.5%
- growth [15]: 106%
- growth [16]: 99%
- growth [17]: 102%
- growth [18]: 64.9%
- growth [19]: 39.1%

Compound: N#Cc1c(NC(=O)c2cccs2)[n+]([O-])c2ccc(F)cc2[n+]1[O-]
- growth [1]: 74.6%
- growth [2]: 97.6%
- growth [3]: 81.1%
- growth [4]: 98%
- growth [5]: 93.2%
- growth [6]: 77.3%
- growth [7]: 2.84% (active)
- growth [8]: 83.2%
- growth [9]: 89.9%
- growth [10]: 112%
- growth [20]: 92.9%
- growth [11]: 86.4%
- growth [12]: 98.3%
- growth [14]: 117%
- growth [15]: 89%
- growth [16]: 90.7%
- growth [18]: 77.7%
- growth [19]: 90.2%

Compound: CC1(O)CCC2CC3OC3(C)CCC3OC3(C)C(O)CC1C2(C)C (centres undefined)
- growth [1]: 102%
- growth [2]: 102%
- growth [3]: 95.3%
- growth [4]: 99.3%
- growth [5]: 98.3%
- growth [6]: 87.4%
- growth [7]: 112%
- growth [8]: 98.3%
- growth [9]: 93.7%
- growth [10]: 112%
- growth [20]: 103%
- growth [11]: 87.8%
- growth [12]: 103%
- growth [14]: 107%
- growth [15]: 101%
- growth [16]: 99.2%
- growth [18]: 91.5%
- growth [19]: 106%

Compound: O=c1[nH]c([C@@H]2CCCN2)nc2c1oc1ccc(Cl)cc12
- growth [1]: 66.3%
- growth [2]: 43.9%
- growth [3]: 7.8% (active)
- growth [4]: 74.8%
- growth [5]: 42.6%
- growth [6]: 58%
- growth [7]: 51.2%
- growth [8]: 78.5%
- growth [9]: 39%
- growth [10]: 78.8%
- growth [11]: 61.4%
- growth [12]: 81.3%
- growth [13]: 58.4%
- growth [14]: 52.3%
- growth [15]: 71.5%
- growth [16]: 42.4%
- growth [17]: 6.25% (active)
- growth [18]: 63.1%
- growth [19]: 68.4%
